The campaign covered roughly 380,000 compounds. About 1,300 (0.34%) were called active. Only a selection was taken, and actives are over-represented in it overall. Unmarked numbers belong to inactive results.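 The calls were made as follows: active = drop in luminescence signal, shown as inhibition above about 50% in the replicate tests (limit read from the data, passing the limit was not always enough); inconclusive = probably only some replicates passing the limit; inactive = the rest.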

In the assay the test system is Drosophila bursicon receptor LGR2 (rickets). The experiment in a line: LGR2 cAMP reporter signal reduction – cell-based, HEK293, CRE-luciferase reporter, bursicon stimulation, primary screen (AID 720647).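 Also: agonist challenge used bursicon conditioned medium at about half maximal strength.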 The note with it: bursicon-stimulated, 4 h, at 9.99 µM, stronger effect = higher value. A general note: Reporter assays use an easily measured gene product as a stand-in for the process of interest.
As to `Cc1ccc(N/C=C/C(=O)c2ccccc2)cc1C`, the inhibition is 74.5% (active). As for `COc1cccc2c1C(=O)c1c(O)c3c(c(O)c1C2=O)CC(O)(C(C)=NNC(=O)c1ccc(Cl)c(Cl)c1)CC3OC1CC(N)C(O)C(C)O1` (configuration not stated), the inhibition is 96.4% (active). As for `N#C[C@@H]1N[C@H](CO)[C@@H]1c1ccc(/C=C/c2ccccc2)cc1`, the inhibition is -52.3%.

Consider `Cc1noc(C)c1NC(=O)Nc1ccc2c(c1)C(=O)N([C@@H](C)CO)C[C@@H](C)[C@H](CN(C)C(=O)NC(C)C)O2`, for which the inhibition is 9.15%. Consider `O=C(Nc1ccc2c(c1)[C@H]1C[C@@H](CC(=O)N3CCc4ccccc4C3)O[C@H](CO)[C@H]1O2)Nc1ccccc1F`, for which the inhibition was 12.8%. Turning to `CCCCCCCCn1c2c(c(=N)c3c1CCC3)CCCC2`, the inhibition is 52.6% (active).

For the compound `N#C[C@@H]1[C@H](c2ccc(C#Cc3ccccc3F)cc2)[C@H](CO)N1C(=O)C1CCCCC1`, the inhibition was 74.8% (active). With `C=CC[n+]1c(-c2ccc(C)cc2)csc1NNC(=O)Nc1ccccc1`, the inhibition is 6.29%. The same measure for `C[C@H]1CN([C@@H](C)CO)S(=O)(=O)c2ccc(-c3cccc(C#N)c3)cc2O[C@H]1CN(C)CC1CC1`: -1.41%; for `C[C@H]1CN([C@@H](C)CO)C(=O)c2cc(NC(=O)C3CCCCC3)ccc2O[C@H]1CN(C)C(=O)Nc1ccccc1`: 2.55%; for `O=C(O)c1cccc(NC(=S)N/N=C/c2c[nH]c3ccccc23)c1`: 75.5% (active).

Turning to `CN(C)C(=O)c1cccc(-c2cnc3sc(NCc4ccc5c(c4)OCO5)nn23)c1`, the inhibition was 51.6% (active).

For `COc1ccc2c(c1)c(=Cc1ccc(N(C)C)cc1)c1cc(-c3ccccc3)[n+](C)n12`, the inhibition is 102% (active). Take `C[C@@H]1CN([C@@H](C)CO)S(=O)(=O)c2ccc(C#CCN(C)C)cc2O[C@H]1CN(C)C(=O)C1CC1`: the inhibition is 6.68%.

On to `COc1ccc2c3c(n(C)c2c1)[C@@H](CO)N(C(=O)Nc1ccc(F)cc1)CC31CN(C(=O)NC(C)C)C1`, for which the inhibition is -1.12%. As for `COCC(=O)N1CCCCN2[C@H](CO)[C@H](c3ccc(C#Cc4ccc(OC)cc4)cc3)[C@H]2C1`, the inhibition is -13.1%. For `N#C[C@H]1[C@H](c2ccc(C#Cc3ccc(F)cc3)cc2)[C@@H](CO)N1C(=O)C1CCCC1`, the inhibition is 16.6%. Turning to `COc1ccccc1C#Cc1ccc([C@H]2[C@@H](C#N)N(C(=O)C3CCCCC3)[C@@H]2CO)cc1`, the inhibition is 18.3%. On to `O=C1CN(Cc2ccccc2)C[C@H]2[C@H](c3ccc(-c4ccccc4)cc3)[C@@H](CO)N12`, for which the inhibition is -6.09%. Regarding `COc1cc(Cl)c(C)cc1NC(=O)COC(=O)c1cc(SC)ccc1Cl`, the inhibition was 7.1%. The same measure for `COCC(=O)Nc1ccc2c(c1)[C@H]1C[C@@H](CC(=O)NCc3ccccc3F)O[C@H](CO)[C@H]1O2`: -12.4%; for `CO[C@H](CN(C)C(=O)c1cnccn1)[C@@H](C)CN([C@@H](C)CO)S(=O)(=O)c1ccccc1`: -6.19%; for `CSc1ncnc2c1ncn2CCCNCc1ccco1`: -1.41%.

Take `C[C@H]1CN([C@@H](C)CO)C(=O)c2cc(NC(=O)Cn3cnnn3)ccc2O[C@H]1CN(C)C(=O)NC1CCCCC1`: the inhibition was -0.859%.

On to `Cc1noc(C)c1S(=O)(=O)N(C)C[C@@H]1Oc2ccc(NC(=O)Cn3cnnn3)cc2CC(=O)N([C@@H](C)CO)C[C@H]1C`, for which the inhibition is 0.447%. Regarding `CO[C@H]1CN(C)C(=O)c2cc(NC(=O)Nc3ccc4c(c3)OCO4)ccc2OC[C@@H](C)NC[C@@H]1C`, the inhibition is -36.2%.

On to `O=S1(=O)CCC(NC(=S)SCc2ccccc2Br)C1` (configuration not stated), for which the inhibition is 69.2% (active). Take `O=C(O)c1ccc(N/N=C/c2ccc3ncccc3c2)cc1`: the inhibition was 88.1% (active). Turning to `Cc1ccc2nc(-c3ccc(Br)cc3)cn2c1`, the inhibition was 96.2% (active). In the case of `O=C(c1ccc(F)cc1)N1CC2(C1)[C@H](c1ccccc1)[C@@H](CO)N2Cc1ccccn1` it was -5%; in that of `CCOc1ccc(N/C=C/C(=O)c2ccccc2)cc1`, 70.1% (active).

Consider `O=C(C[C@H]1C=C[C@H](NC(=O)CC2CC2)[C@@H](CO)O1)NCc1ccccc1`, for which the inhibition is -1.04%.

On to `CCc1sc(N2[C@@H](C#N)[C@@H](c3ccccc3-c3ccccc3)[C@@H]2CO)nc1C`, for which the inhibition is 0.259%.

As to `COc1cccc(CNCc2ccc3c(c2)OCO3)c1`, the inhibition is -10.4%. Consider `O=S(=O)(Cc1noc(-c2ccc(OC(F)(F)F)cc2)n1)c1ccc(F)cc1`, for which the inhibition is -18.2%. `Cc1ccc(S(=O)(=O)N(C)C[C@@H]2Oc3ncc(-c4cc5ccccc5o4)cc3C(=O)N([C@H](C)CO)C[C@@H]2C)cc1`: the inhibition is 4.4%. `N#C[C@@H]1[C@@H](c2ccc(C#Cc3cccc(F)c3)cc2)[C@@H](CO)N1C(=O)C1CCC1`: the inhibition is -19.3%.

Take `CC(C)CC#Cc1cnc2c(c1)C(=O)N([C@H](C)CO)C[C@H](C)[C@@H](CN(C)Cc1ccccc1C(=O)O)O2`: the inhibition was 9.07%. For `COc1cccc2cc(C(=O)NCc3ccc(C)cc3)c(=N)oc12`, the inhibition was -0.361%. In the case of `CC(C)CC#Cc1ccc([C@H]2[C@H]3CN(C(=O)CN4CCOCC4)CC(=O)N3[C@H]2CO)cc1`, the inhibition was -1.92%. Consider `O=C(N[C@H]1CC[C@@H](CCNS(=O)(=O)c2ccc(F)cc2)O[C@@H]1CO)c1ccccn1`, for which the inhibition was 11.4%. For the compound `C[C@H](CO)N1C[C@H](C)[C@@H](CN(C)Cc2ccccc2)OCCCC[C@H](C)Oc2ccc(NC(=O)Cc3ccccc3)cc2C1=O`, the inhibition was 3.25%. As for `C[C@H]1CCCCO[C@H](CN(C)C(=O)Nc2ccccc2)[C@@H](C)CN([C@@H](C)CO)C(=O)c2cc(NC(=O)CCC(F)(F)F)ccc2O1`, the inhibition is 8.75%.

For `COc1cccc(C(NC(C)=O)c2nc(-c3ccccc3OC)cs2)c1` (configuration not stated), the inhibition was -5.66%. As to `COCC(=O)N1[C@H](C(=O)N2CCN(C)CC2)[C@@H](CO)[C@@H]2Cn3c(ccc(C4=CCCC4)c3=O)[C@@H]21`, the inhibition is -13.3%. For `Cc1nc(=O)c(-c2ccccc2)c(C)n1-c1ccc(Br)cc1`, the inhibition is 4.28%. As to `C[C@@H]1CN([C@@H](C)CO)C(=O)c2cc(-c3ccc(C#N)cc3)cnc2O[C@@H]1CN(C)Cc1cccnc1`, the inhibition is 21.1%. With `Cc1nc(-c2ccccc2)cn2c1nc1ccccc12`, the inhibition is 3%. With `O=C(NCc1ccc2c(c1)OCO2)c1sccc1Br`, the inhibition is -10.3%. For the compound `COc1ccc(S(=O)(=O)N(C)C[C@H]2OCCCC[C@H](C)Oc3ccc(NC(=O)Nc4ccc5c(c4)OCO5)cc3C(=O)N([C@@H](C)CO)C[C@@H]2C)cc1`, the inhibition was 21.6%. In the case of `C[C@H]1CN([C@@H](C)CO)C(=O)c2cc(-c3ccncc3)cnc2O[C@H]1CN(C)C(=O)c1cccc(F)c1` it was -3.95%; in that of `CN(C)CCNC(=O)c1ccc(Cl)c2cc3ccccc3nc12`, 86.6% (active).

The inhibition is the relative decrease from the control value, in per cent.

The record behind these values is PubChem BioAssay AID720647 (Broad Institute, 2013).
